# Potency and affinity values are given separately. Results filed as inconclusive are left out. Unmarked numbers belong to inactive results.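 The calls were made as follows: active = fitted half-maximal concentration no higher than twice the top tested dose, in every repeat run; inconclusive = repeat runs disagree, poor fit, or flat partial inhibition; inactive = the rest.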
# Target: Endoplasmic reticulum aminopeptidase 1 (Homo sapiens) (UniProt Q9NZ08)
# Experiment: inhibition of human ERAP1 enzyme activity – biochemical, cherry-pick, set 2, plate reader, dose response (AID 743314);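 also: 0% = neutral control wells and -100% = L-leucinethiol positive control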
# Conditions: Recombinant ERAP1, Leu-AMC fluorescence, 60 min; series mostly up to 11 µM; activity change, negative = inhibition: at the top concentration
# Sequence of Endoplasmic reticulum aminopeptidase 1 (Homo sapiens) (Q9NZ08 whole entry, looked up): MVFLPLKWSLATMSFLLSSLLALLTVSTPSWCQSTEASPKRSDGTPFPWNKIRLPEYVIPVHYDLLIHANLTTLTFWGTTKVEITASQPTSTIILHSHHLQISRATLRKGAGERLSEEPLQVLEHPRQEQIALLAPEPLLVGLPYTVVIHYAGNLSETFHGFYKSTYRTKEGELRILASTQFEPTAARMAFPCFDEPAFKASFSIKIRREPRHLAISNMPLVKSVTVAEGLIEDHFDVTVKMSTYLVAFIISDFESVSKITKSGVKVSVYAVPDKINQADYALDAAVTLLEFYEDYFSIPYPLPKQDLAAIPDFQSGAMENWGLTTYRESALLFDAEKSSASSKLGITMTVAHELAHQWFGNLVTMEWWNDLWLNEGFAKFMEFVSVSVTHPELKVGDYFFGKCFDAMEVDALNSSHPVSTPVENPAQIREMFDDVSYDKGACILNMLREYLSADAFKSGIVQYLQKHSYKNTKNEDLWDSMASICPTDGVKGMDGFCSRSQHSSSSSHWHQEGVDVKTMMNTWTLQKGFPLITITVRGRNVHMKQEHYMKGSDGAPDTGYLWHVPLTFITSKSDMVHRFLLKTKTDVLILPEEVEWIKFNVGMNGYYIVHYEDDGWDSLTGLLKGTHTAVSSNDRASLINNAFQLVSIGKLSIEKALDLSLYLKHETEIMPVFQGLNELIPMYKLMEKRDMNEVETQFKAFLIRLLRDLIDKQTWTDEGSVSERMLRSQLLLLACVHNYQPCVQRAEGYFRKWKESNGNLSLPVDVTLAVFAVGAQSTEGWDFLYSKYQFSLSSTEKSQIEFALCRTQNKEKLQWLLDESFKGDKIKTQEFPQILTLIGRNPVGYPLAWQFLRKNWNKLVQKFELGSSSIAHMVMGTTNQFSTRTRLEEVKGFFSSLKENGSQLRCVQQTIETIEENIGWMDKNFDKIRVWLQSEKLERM
row,Compound,"activity change, negative = inhibition"
1,COc1ccc(CN(C)C(=O)CCCNC(=O)c2ccc(Cl)cc2)cc1,-4.67%
2,CN(Cc1ccccc1)C(=O)c1ncn(C)c1C(=O)N(C)Cc1ccccc1,-14.8%
3,CCc1c(C)c2cc(Cl)c(O)c(CN3CCCC3)c2oc1=O,20.7%
4,CC(=O)Nc1ccc2nc(NC(=O)CN3CCOCC3)sc2c1,9.19%
5,Cc1ccc(SC(C)C(=O)NCc2ccncc2)cc1 (stereo not drawn),3.37%
6,COc1ccc2c3c([nH]c2c1)[C@@H](CO)N(C(C)=O)CC31CN(S(=O)(=O)c2cccs2)C1,25.8%
7,C[C@H]1CN([C@@H](C)CO)C(=O)c2cc(NC(=O)CCN3CCOCC3)ccc2O[C@@H]1CN(C)S(=O)(=O)c1ccccc1,22.3%
8,COC(=O)[C@H]1[C@H](CO)[C@H]2Cn3c(ccc(C4=CCCC4)c3=O)[C@H]2N1C(=O)C1CC1,33.1%
9,Cc1ccc(NC(=O)C2CCN(C(=O)c3cccs3)CC2)c(C)c1,-4.73%
10,Cn1cnc(C(=O)N2CCN(C(=O)OC(C)(C)C)CC2)c1C(=O)N1CCN(C(=O)OC(C)(C)C)CC1,-10.3%
11,Cc1c(O)ccc2c(CN3CCN(Cc4ccccc4)CC3)cc(=O)oc12,145%
12,C[C@H](CO)N1C[C@H](C)[C@@H](CN(C)Cc2ccc(C(=O)O)cc2)OCCCC[C@H](C)Oc2ccc(NC(=O)Nc3ccccc3)cc2C1=O,58.9%
13,C[C@H](CO)N1C[C@H](C)[C@H](CN(C)Cc2ccc(C(=O)O)cc2)Oc2c(NC(=O)Nc3ccccc3)cccc2C1=O,59.2%
14,CC(C)NC(=O)C1C(c2ccc(C(F)(F)F)cc2)=Nc2ccccc2N1C(=O)c1ccco1 (stereo not drawn),4.24%
15,COc1ccc(C2=NN(c3ccc(C(=O)O)cc3)C(c3ccc(OC)c(OC)c3)C2)cc1 (stereo not drawn),364%
16,CCOc1ccccc1OCCCC(=O)Nc1ccc(S(=O)(=O)Nc2cc(C)nc(C)n2)cc1,9.91%
17,C[C@@H]1CN([C@H](C)CO)C(=O)c2cccc(NC(=O)Nc3ccc(C(F)(F)F)cc3)c2O[C@@H]1CN(C)C,40.4%
18,COc1ccc(NC(=O)Nc2ccc3c(c2)C(=O)N([C@@H](C)CO)C[C@@H](C)[C@H](CN(C)Cc2ccc(C(=O)O)cc2)OCCCC[C@H](C)O3)cc1,57%
19,N=c1c(S(=O)(=O)c2ccccc2)cc2c(=O)n3ccccc3nc2n1CCCN1CCOCC1,-15.8%

row,Compound,"activity change, negative = inhibition"
1,C[C@H]1CCCCO[C@@H](CN(C)S(=O)(=O)c2cn(C)cn2)[C@@H](C)CN([C@@H](C)CO)C(=O)c2cc(NC(=O)Nc3ccccc3)ccc2O1,13.8%
2,CN1CCN(S(=O)(=O)c2ccc(C3CCCCC3)cc2)CC1,-7.06%
3,COc1ccc(C(=O)O)cc1S(=O)(=O)Nc1cc(C(F)(F)F)ccc1N1CCCCC1,239% [at 2.6 µM]
4,COc1cccc(CN(C)Cc2cc(=O)oc3cc(O)c(Cl)cc23)c1,187%
5,C[C@@H]1CCCCO[C@@H](CN(C)C)[C@H](C)CN([C@H](C)CO)C(=O)c2cc(NS(=O)(=O)c3ccc(Cl)cc3)ccc2O1,14%
6,C[C@H](CO)N1C[C@H](C)[C@H](CN(C)C)OCCCC[C@H](C)Oc2ccc(NS(=O)(=O)c3ccc(Cl)cc3)cc2C1=O,32.6%
7,CN1C2=NCCN2C(=O)c2cc(Cl)ccc21,-10.8%
8,CCN(CC)CCCN=C1N[C@@H](c2cccc(C(F)(F)F)c2)C(C(=O)OC)=C(C)N1CC,-14.6%
9,CC(Nc1ccc(F)cc1)=[N+](C)CCNS(=O)(=O)c1ccc(Cl)cc1,-9.26%
10,COc1ccc(CN(C)C[C@H]2OCCCC[C@H](C)Oc3ccc(NS(=O)(=O)c4cccs4)cc3C(=O)N([C@H](C)CO)C[C@H]2C)cc1,14.9%
11,O=C(O)[C@@H]1[C@@H](CO)[C@@H]2Cn3c(ccc(/C=C/c4ccccc4)c3=O)[C@@H]2N1Cc1ccc2c(c1)OCO2,3.6%
12,CC1CN(Cc2cc(=O)oc3cc(O)c(Cl)cc23)CC(C)O1 (stereo not drawn),86.2% [at 5.6 µM]
13,C[C@H]1CN([C@@H](C)CO)C(=O)Cc2cc(NC(=O)Nc3cccc4ccccc34)ccc2O[C@@H]1CN(C)Cc1ccc(C(=O)O)cc1,19.6%
14,COc1ccc(CN(C)C[C@@H]2Oc3c(NC(=O)NC4CCCCC4)cccc3C(=O)N([C@@H](C)CO)C[C@@H]2C)cc1,29.8%
15,O=c1cc(CN2CCN(Cc3ccccc3)CC2)c2ccc(O)cc2o1,273%
16,CC(=O)N1CCCCN2[C@H](CO)[C@@H](c3ccc(-c4ccccc4)cc3)[C@H]2C1,32.8%
17,C[C@@H]1CN([C@@H](C)CO)C(=O)c2cccc(NC(=O)Nc3ccc(C(F)(F)F)cc3)c2O[C@H]1CN(C)C,29%
18,CCOc1ccc(OCCCC(=O)N2CCN(S(=O)(=O)c3ccc(Cl)cc3)CC2)cc1,7.04%
19,N#Cc1ccccc1OCC(=O)OCC(=O)c1ccc2c(c1)NC(=O)CO2,-8.39%

# From PubChem BioAssay AID743314 (Broad Institute, 2014)
